Test results reported in PubChem BioAssay (NCATS).
Inconclusive results are not listed. A call without a number means that no potency is given here. Unmarked numbers belong to inactive results. Active and inactive are the calls of the source. Calls follow the shape of the dose curve; as a rule, active = well fitted cell-killing curve with a large enough effect; inconclusive = small, poorly fitted or top-dose-only effect, or effect the other way; inactive = flat fitted curve, though single readings scatter.

Assays:
Tov-21-G = test: Primary qHTS to identify gynecologic anti-cancer compounds using libraries of approved drugs and bioactive compounds (AID 1345084); settings: Gynecologic cancer cell panel viability, ATPlite luminescence, 48 h; series mostly up to 57.5 µM; also: nearly all actives have a fitted effect of over 55% in size
Outline: (§1)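 Cells, 1,000 per well, were allowed to settle for 16 h at 37 C before compound addition. Five concentrations were tested for 48 h, and viability was read by ATPlite luminescence after 15 min at room temperature.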

Tov112D = test: as above; settings: Gynecologic cancer cell panel viability, ATPlite luminescence, 48 h; series mostly up to 57.5 µM
Outline: as §1
Potency is read from the fitted curve at half-maximal effect.

For O=C(NCCN1CCOCC1)c1cc2c(Oc3ccc(NC(=O)C4(C(=O)Nc5ccc(F)cc5)CC4)cc3)ccnc2[nH]1, the Potency (Tov-21-G) was “inactive” and the Potency (Tov112D) was “inactive”.

For C/C=C(/C=C(C)/C=C/C=C/C=C(\C)C(=O)C12OC1C(O)(CCO)NC2=O)C(=O)OC (stereo unspecified), the Potency (Tov-21-G) was “inactive” and the Potency (Tov112D) was “inactive”.

With CCc1c(Cl)c(O)c(Cl)c(O)c1C(=O)O[C@H]1[C@H](O)[C@H](OC)[C@H](OC/C2=C\C=C\C[C@H](O)/C(C)=C\[C@H](CC)[C@@H](O[C@@H]3OC(C)(C)[C@@H](OC(=O)C(C)C)[C@H](O)[C@@H]3O)/C(C)=C/C(C)=C/C[C@@H]([C@@H](C)O)OC2=O)O[C@@H]1C the Potency (Tov-21-G) was “inactive” and the Potency (Tov112D) was “inactive”.

For Cc1ccccc1CN1CCn2c1nc1c(c2=O)CN(Cc2ccccc2)CC1, the Potency (Tov-21-G) was “inactive” and the Potency (Tov112D) was “inactive”.

In the case of CC(=O)O[C@@H]1C2=C(O)C(=O)[C@](C)(OC(C)=O)C(=O)C2=CO[C@@]12O[C@@H](C)CC[C@H]2OC(C)=O, the Potency (Tov-21-G) is reported as “inactive” and the Potency (Tov112D) is reported as “inactive”.

CN(C)c1ccc(NC(=O)NS(=O)(=O)c2ccc(Cl)cc2)cc1 was tested, and the Potency (Tov-21-G) was “inactive” and the Potency (Tov112D) was “inactive”.

In the case of O=C(C1CCCCC1)N(CCN1CCN(c2ccccc2O)CC1)c1ccccn1, the Potency (Tov-21-G) is reported as “inactive” and the Potency (Tov112D) is reported as “inactive”.

With CC1(C)CC[C@]2(C(=O)O)CC[C@]3(C)C(=CCC4[C@@]5(C)C[C@@H](O)[C@H](O)[C@@](C)(CO)C5CC[C@]43C)[C@@H]2[C@@H]1O (stereo partly specified) the Potency (Tov-21-G) was “inactive” and the Potency (Tov112D) was “inactive”.

With COc1ccc(S(=O)(=O)Nc2cc(Cl)cc(Cl)c2OC)cc1N1CCNCC1 the Potency (Tov-21-G) was “inactive” and the Potency (Tov112D) was “inactive”.

Clc1cccc(COc2cncc(N3CCNCC3)n2)c1 was tested, and the Potency (Tov-21-G) was “inactive” and the Potency (Tov112D) was “inactive”.

In the case of CN(C)CCC(CSc1ccccc1)Nc1ccc(S(=O)(=O)NC(=O)c2ccc(N3CCN(Cc4ccccc4-c4ccc(Cl)cc4)CC3)cc2)cc1[N+](=O)[O-] (stereo unspecified), the Potency (Tov-21-G) is reported as “inactive” and the Potency (Tov112D) is reported as “inactive”.

In the case of C/C=C(\C)C(=O)OC1C(C)C2(O)C(C=C(CO)CC3(O)C(=O)C(C)=CC32)C2C(C)(C)C12OC(=O)C(C)C (stereo unspecified), the Potency (Tov-21-G) is reported as “inactive” and the Potency (Tov112D) is reported as “inactive”.

C[C@H]1CC[C@@]2(OC1)O[C@H]1CC3[C@@H]4CC[C@@H]5C[C@@H](O[C@@H]6O[C@H](CO)[C@@H](O[C@@H]7O[C@@H](C)[C@H](O)[C@@H](O)[C@H]7O)[C@H](O)[C@H]6O[C@@H]6O[C@H](CO)[C@@H](O)[C@H](O)[C@H]6O)CC[C@]5(C)C4CC[C@]3(C)[C@H]1[C@@H]2C (stereo partly specified) gave an activity change, negative = cytotoxicity (Tov-21-G) of -2.16% [at 11.6 µM] and an activity change, negative = cytotoxicity (Tov112D) of -1.68% [at 11.6 µM].

COc1cc(CN(CCN)C(=O)c2cccs2)ccc1OCc1ccccc1 was tested, and the Potency (Tov-21-G) was “inactive” and the Potency (Tov112D) was “inactive”.

For COc1cc(/C=C/C(=O)NCCn2c(C(F)(F)F)cc3ccccc32)cc(OC)c1OC, the Potency (Tov-21-G) was “inactive” and the Potency (Tov112D) was “inactive”.

CC(=O)CC(=O)Nc1ccc(Cl)c(C(F)(F)F)c1 was tested, and the Potency (Tov-21-G) was “inactive” and the Potency (Tov112D) was “inactive”.

In the case of CC(=O)OCC(=O)[C@@]12O[C@@H]1C[C@H]1[C@@H]3CC=C4C[C@@H](O)CC[C@]4(C)[C@H]3CC[C@@]12C, the Potency (Tov-21-G) is reported as “inactive” and the Potency (Tov112D) is reported as “inactive”.

For Cc1ccc(N2CCN(S(=O)(=O)N3CCCCC3)CC2)c(C)c1, the Potency (Tov-21-G) was “inactive” and the Potency (Tov112D) was “inactive”.

COc1ccccc1N1CCN(CC[C@@](C)(C(=O)C2CCCCC2)c2ccccc2)CC1 was tested, and the Potency (Tov-21-G) was “inactive” and the Potency (Tov112D) was “inactive”.

In the case of CN1CCN(C(=O)CN[C@@H]2C[C@H]2c2ccc(OCc3ccccc3)cc2)CC1, the Potency (Tov-21-G) is reported as “inactive” and the Potency (Tov112D) is reported as “inactive”.

CC(C)C[C@H](C(=O)O)c1cc(-c2ccc(C(F)(F)F)cc2)cc(-c2ccc(C(F)(F)F)cc2)c1 was tested, and the Potency (Tov-21-G) was “inactive” and the Potency (Tov112D) was “inactive”.

CCCCc1c(-c2ccc(OC)cc2)[nH]c2nccnc12 was tested, and the Potency (Tov-21-G) was “inactive” and the Potency (Tov112D) was “inactive”.

For CC[N+]1(C/C2=C/CCCCCC2)CCC(NC(=O)C2c3cc(Cl)ccc3Oc3ccc(Cl)cc32)CC1 (stereo unspecified), the Potency (Tov-21-G) was “inactive” and the Potency (Tov112D) was “inactive”.

With COc1ccc([C@H]2OC[C@H]3O[C@@H](O[C@H]4[C@@H]2NC[C@@H]4O)[C@H](O)[C@H]3O)cc1 the Potency (Tov-21-G) was 2820 nM (active) and the Potency (Tov112D) was 5620 nM (active).

COc1ccc(C2Oc3c(OC)cc(CCCO)cc3C2COC2OC(CO)C(O)C(O)C2O)cc1OC (stereo unspecified) was tested, and the Potency (Tov-21-G) was “inactive” and the Potency (Tov112D) was “inactive”.

With COc1ccccc1N1CCN(c2ncnc3n[nH]c(Br)c23)CC1 the Potency (Tov-21-G) was “inactive” and the Potency (Tov112D) was “inactive”.

In the case of CCCCC1CCN(CCCN2C(=O)CCc3ccccc32)CC1, the Potency (Tov-21-G) is reported as “inactive” and the Potency (Tov112D) is reported as “inactive”.

With CC(C)NCCCn1c(Sc2cc3c(cc2I)OCO3)nc2c(N)ncnc21 the Potency (Tov-21-G) was 501 nM (active) and the Potency (Tov112D) was 891 nM (active).

With O=C(Nc1cccc([N+](=O)[O-])c1)c1cccc(S(=O)(=O)N2CCCCCC2)c1 the Potency (Tov-21-G) was “inactive” and the Potency (Tov112D) was “inactive”.

With CCN(c1cc(-c2ccc(CN3CCOCC3)cc2)cc(C(=O)NCc2c(C)cc(C)[nH]c2=O)c1C)C1CCOCC1 the Potency (Tov-21-G) was “inactive” and the Potency (Tov112D) was “inactive”.

For Cc1cc(C(=O)Cn2cc(C#N)ccc2=O)c(C)n1Cc1ccccc1, the Potency (Tov-21-G) was “inactive” and the Potency (Tov112D) was “inactive”.

For COc1ccc(-c2c(C)nn3c(NCCN4CCOCC4)cc(C)nc23)cc1OC, the Potency (Tov-21-G) was “inactive” and the Potency (Tov112D) was “inactive”.

With COC(=O)C[C@H]1C(C)(C)[C@H](OC(=O)c2ccccc2)C2CC3=C4CC(=O)O[C@@H](c5ccoc5)[C@]4(C)CCC3[C@@]1(C)C2=O (stereo partly specified) the Potency (Tov-21-G) was “inactive” and the Potency (Tov112D) was “inactive”.

With COc1ccc(NC(=O)c2ccc(C(=N)N(C)C)cc2)c(C(=O)Nc2ccc(Cl)cn2)c1 the Potency (Tov-21-G) was “inactive” and the Potency (Tov112D) was “inactive”.

In the case of CS(=O)(=O)Nc1ccc2oc3c(OC(F)F)ccc(C(=O)Nc4c(Cl)cncc4Cl)c3c2c1, the Potency (Tov-21-G) is reported as “inactive” and the Potency (Tov112D) is reported as “inactive”.

For CC(C)(Cc1nc(-c2ccc(O)cn2)no1)C(=O)NC1=C(C(=O)O)CCCC1, the Potency (Tov-21-G) was “inactive” and the Potency (Tov112D) was “inactive”.

NS(=O)(=O)c1ccc(N2CCN(CC[C@@H]3OCCc4ccccc43)CC2)cc1 was tested, and the Potency (Tov-21-G) was “inactive” and the Potency (Tov112D) was “inactive”.

With CC(C)c1cccc(C(C)C)c1NC(=O)Nc1ccc(Sc2ccc([N+](=O)[O-])cc2)cc1 the Potency (Tov-21-G) was “inactive” and the Potency (Tov112D) was “inactive”.

O=C(N[C@H](Cc1cscn1)C(=O)N[C@@H](CC1CCCCC1)[C@@H](O)[C@@H](O)C1CC1)c1nc2ccccc2[nH]1 was tested, and the Potency (Tov-21-G) was “inactive” and the Potency (Tov112D) was “inactive”.

For CS/C=C/C(=O)O[C@@H]1CCC2=CC(=O)C(=C(C)C)C[C@]2(C)[C@H]1C, the Potency (Tov-21-G) was “inactive” and the Potency (Tov112D) was “inactive”.

In the case of COc1cc2c(c(OC)c1CC=C(C)C)C[C@H](c1ccc(O)c(CC=C(C)C)c1O)CO2, the Potency (Tov-21-G) is reported as “inactive” and the Potency (Tov112D) is reported as “inactive”.

In the case of CCCCCCCCC(=O)N[C@H](CN1CCCC1)[C@H](O)c1ccc2c(c1)OCCO2, the Potency (Tov-21-G) is reported as “inactive” and the Potency (Tov112D) is reported as “inactive”.

For Cc1cccc(C#Cc2cc(F)cc(C#N)c2)n1, the Potency (Tov-21-G) was “inactive” and the Potency (Tov112D) was “inactive”.

In the case of Cc1cc(OCCCS(C)(=O)=O)cc(C)c1-c1cccc(COc2ccc3c(c2)OCC3CC(=O)O)c1 (stereo unspecified), the Potency (Tov-21-G) is reported as “inactive” and the Potency (Tov112D) is reported as “inactive”.

C=C(C)C(=O)O[C@H]1[C@H]2C(=C)C(=O)O[C@@H]2/C=C(\CO)CC/C=C(/C=O)[C@@H]1O was tested, and the Potency (Tov-21-G) was “inactive” and the Potency (Tov112D) was “inactive”.

With C/C=C/C=C/c1cc2c(C=O)c(O)c(CC=C(C)C)cc2o1 the Potency (Tov-21-G) was “inactive” and the Potency (Tov112D) was “inactive”.

CCn1c(=O)n([C@H]2CCCN(c3nccc(-c4cc5ccccc5o4)n3)C2)c2ccccc21 was tested, and the Potency (Tov-21-G) was “inactive” and the Potency (Tov112D) was “inactive”.

In the case of Cc1cc(C)nc(SCC(=O)Nc2ncc(Cc3cccc4ccccc34)s2)n1, the Potency (Tov-21-G) is reported as “inactive” and the Potency (Tov112D) is reported as “inactive”.
